PubChem BioAssay (EPA / NIEHS)
Inconclusive results are not listed. Activity calls are given as the source filed them. How the source made its calls, unless noted: active means hit-call score of the fitted dose curve at least 0.9, where 1 is the maximum; inconclusive means response in the unintended direction; inactive means score below 0.9.

Tests used:
[1] = ATG_TAL_CIS: Attagene CIS-FACTORIAL HepG2 Assay for human TAL Basal Promoter (AID 2282966; active means hit-call score of the fitted dose curve at least 0.9, where 1 is the maximum; inactive means score below 0.9;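 further: background control endpoint measuring basal TAL promoter reporter mRNA not a specific factor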); settings: HepG2 Attagene cis-factorial TAL promoter reporter; actives raise or lower the signal
In short: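 In this cell-based multiplex, HepG2 liver cells bearing cis-promoter reporter constructs are dosed for 24 hours. Total RNA is reverse-transcribed and amplified, labelled fragments are sized by capillary electrophoresis, and signal changes are fitted bidirectionally versus DMSO.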

[2] = ATG_TGFb_CIS: Attagene CIS-FACTORIAL HepG2 Assay for human Transforming Growth Factor (TGF) (AID 2282967; active means hit-call score of the fitted dose curve at least 0.9, where 1 is the maximum; inactive means score below 0.9); settings: HepG2 Attagene CIS TGFb reporter, mRNA transcription; actives raise or lower the signal
In short: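 Bidirectional fitting relative to DMSO gave the endpoint. Underlying data: reporter mRNA from HepG2 cells carrying transiently transfected cis-regulated reporter constructs, harvested 24 h after dosing and analyzed by RT-PCR and capillary electrophoresis.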

[3] = ATG_VDRE_CIS: Attagene CIS-FACTORIAL HepG2 Assay for human Vitamin D Receptor Element (VDRE) (AID 2282968; active means hit-call score of the fitted dose curve at least 0.9, where 1 is the maximum; inactive means score below 0.9); settings: HepG2 VDRE cis-reporter transcription, actives raise or lower the signal
In short: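 In transiently transfected HepG2 liver cells, gain or loss of reporter mRNA after 24 h exposure is scored relative to DMSO, using fluorescence detection by capillary electrophoresis of RT-PCR products.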

[4] = biological target: Nuclear receptor subfamily 1 group I member 3 (Homo sapiens) (UniProt Q14994); test: ATG_CAR_TRANS: Attagene TRANS-FACTORIAL HepG2 Assay for human Constitutive Androstane Receptor (CAR) (AID 2282969); settings: HepG2 Attagene TRANS-FACTORIAL CAR reporter;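 further: activators raise reporter mRNA above DMSO so AC50 marks induction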
In short: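 Readout is reporter mRNA induction, quantified by fluorescent primer extension and capillary electrophoresis after RT-PCR. Cells were HepG2 transiently carrying chimeric NR-Gal4 constructs with GAL4-UAS reporters, treated for 24 h; activity scored upward from DMSO.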

[5] = biological target: X-box-binding protein 1 (Homo sapiens) (UniProt P17861); test: ATG_Xbp1_CIS: Attagene CIS-FACTORIAL HepG2 Assay for human X-box Binding Protein 1 (XBP1) (AID 2282972; active means hit-call score of the fitted dose curve at least 0.9, where 1 is the maximum; inactive means score below 0.9); settings: HepG2 XBP1 cis-element reporter, Attagene multiplex; actives raise or lower the signal
In short: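 Fluorescence-labelled cDNA fragments from reporter transcripts, separated by capillary electrophoresis, give the signal. Source: HepG2 cells transfected with promoter-driven reporter units, harvested 24 h post-dose. DMSO served as reference for bidirectional curve fitting.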

[6] = ATG_GAL4_TRANS: Attagene TRANS-FACTORIAL HepG2 Assay for GAL4 (Internal Marker) (AID 2282976); settings: HepG2 Attagene TRANS GAL4 internal marker reporter
In short: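 RT-PCR/capillary electrophoresis readout of reporter mRNA. HepG2, transient MRTU transfection (GAL4-UAS reporters), 24 h compound exposure. Background-control endpoint, positive direction vs DMSO baseline.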

[7] = biological target: Oxysterols receptor LXR-alpha (Homo sapiens) (UniProt Q13133); test: ATG_LXRa_TRANS: Attagene TRANS-FACTORIAL HepG2 Assay for human Liver X Receptor alpha (LXRa) (AID 2282980); settings: HepG2 Attagene TRANS reporter, LXRa transactivation
In short: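 Read-out: reporter transcript levels by RT-PCR plus capillary electrophoresis, fluorescence intensity. Transiently transfected HepG2, exogenous NR-GAL4 chimera, GAL4-UAS reporters; 24 h compound exposure. Activity = increase over DMSO negative control.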

[8] = biological target: Oxysterols receptor LXR-beta (Homo sapiens) (UniProt P55055); test: ATG_LXRb_TRANS: Attagene TRANS-FACTORIAL HepG2 Assay for human Liver X Receptor beta (LXRb) (AID 2282981); settings: HepG2 Attagene TRANS GAL4-LXRb reporter, mRNA
In short: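 Cells: HepG2, transiently transfected with GAL4-UAS reporter units plus LXRb-Gal4 fusion. Treatment: 24 h. Detection: reporter mRNA by RT-PCR, 6-FAM labelling, HpaI digestion, capillary electrophoresis.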

[9] = ATG_M_06_TRANS: Attagene TRANS-FACTORIAL HepG2 Assay for M06 Transcription Factor (Internal Marker) (AID 2282983); settings: HepG2 Attagene TRANS M06 internal marker reporter
In short: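 After a 24 h chemical treatment of transfected HepG2, RNA underwent DNase I treatment, reverse transcription and reporter-specific PCR; labelled, HpaI-digested products were sized by capillary electrophoresis. Signal increase relative to DMSO defined activity.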

[10] = ATG_M_32_TRANS: Attagene TRANS-FACTORIAL HepG2 Assay for M32 Transcription Factor (Internal Marker) (AID 2282984); settings: HepG2 Attagene TRANS M32 internal marker reporter;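 further: transcript level of a background control reporter unit measured by RT-PCR and capillary electrophoresis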
In short: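 Using transiently transfected HepG2 cells exposed to test chemicals for 24 h, reporter transcripts are converted to labelled cDNA fragments and quantified by capillary electrophoresis. DMSO defines the activity baseline.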

[11] = biological target: Transcriptional activator Myb (Homo sapiens) (UniProt P10242); test: ATG_Myb_CIS: Attagene CIS-FACTORIAL HepG2 Assay for human Myeloblastosis (Myb) Proto-Oncogene Transcription Factor (AID 2282986; active means hit-call score of the fitted dose curve at least 0.9, where 1 is the maximum; inactive means score below 0.9); settings: HepG2 Attagene CIS-FACTORIAL Myb reporter transcription; actives raise or lower the signal
In short: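 Transiently transfected HepG2 cells carrying a multiplexed cis-promoter reporter set report endogenous Myb activity after 24 h compound exposure. Reporter mRNA is read by RT-PCR with capillary electrophoresis of fluorescent products, fitted bidirectionally against DMSO.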

[12] = ATG_M_19_TRANS: Attagene TRANS-FACTORIAL HepG2 Assay for M19 Transcription Factor (Internal Marker) (AID 2282974); settings: HepG2 Attagene TRANS-FACTORIAL M19 internal marker reporter
In short: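 HepG2 transiently transfected with GAL4-UAS multiplex reporter constructs, exposed 24 h; reporter RNA quantified by RT-PCR, 6-FAM labeling, HpaI digestion and capillary electrophoresis; internal background marker fitted upward versus DMSO.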

[13] = biological target: Glucocorticoid receptor (Homo sapiens) (UniProt P04150); test: ATG_GR_TRANS: Attagene TRANS-FACTORIAL HepG2 Assay for human Glucocorticoid Receptor (GR) (AID 2282978); settings: HepG2 Attagene TRANS GR reporter, mRNA transcription;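 further: activators score as hits since higher reporter transcript over DMSO is fitted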
In short: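 HepG2 cells transiently transfected with GAL4-UAS reporter units and exogenous GR-Gal4 chimera, dosed 24 h. Reporter mRNA by RT-PCR, FAM labeling, HpaI digest and capillary electrophoresis; gain-of-signal fit versus DMSO.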

[14] = biological target: Hepatocyte nuclear factor 4-alpha (Homo sapiens) (UniProt P41235); test: ATG_HNF4a_TRANS: Attagene TRANS-FACTORIAL HepG2 Assay for human Hepatocyte Nuclear Factor 4 alpha (HNF4a) (AID 2282982); settings: HepG2 HNF4a transactivation reporter, mRNA readout
In short: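 Transfected HepG2 reporter cells are dosed for 24 h; reporter RNA is reverse-transcribed, amplified, fluorescently labelled and HpaI-digested before CE sizing. Positive-direction fit against DMSO.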

[15] = biological target: Nuclear respiratory factor 1 (Homo sapiens) (UniProt Q16656); test: ATG_NRF1_CIS: Attagene CIS-FACTORIAL HepG2 Assay for human Nuclear Respiratory Factor 1 (NRF1) Orphan Gene (AID 2282987; active means hit-call score of the fitted dose curve at least 0.9, where 1 is the maximum; inactive means score below 0.9); settings: HepG2 NRF1 cis-element reporter, Attagene multiplex; actives raise or lower the signal
In short: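 HepG2 cells transiently transfected with multiple cis-regulated reporter units, exposed 24 h. Reporter mRNAs measured by RT-PCR, fluorescent labelling, HpaI digestion and capillary electrophoresis; bidirectional fitting against DMSO.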

[16] = biological target: Bile acid receptor (Homo sapiens) (UniProt Q96RI1); test: ATG_FXR_TRANS: Attagene TRANS-FACTORIAL HepG2 Assay for Farnesoid X Receptor (FXR) (AID 2282979); settings: HepG2 Attagene TRANS FXR-GAL4 reporter transcription;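 further: hits raise reporter mRNA above DMSO so AC50 marks FXR activation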
In short: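 Read-out: fluorescent reporter transcripts quantified by capillary electrophoresis after RT-PCR of total RNA. Source cells were HepG2 transiently carrying chimeric NR-GAL4 plus GAL4-UAS reporter units, dosed 24 h. Activity fitted upward relative to DMSO baseline.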

[17] = biological target: Estrogen receptor (Homo sapiens) (UniProt P03372); test: ATG_ERa_TRANS: Attagene TRANS-FACTORIAL HepG2 Assay for human Estrogen Receptor alpha (ERa) (AID 2282970); settings: HepG2 Attagene TRANS ERa GAL4 reporter, mRNA
In short: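 After 24 h of compound treatment, RNA from HepG2 cells bearing transfected GAL4-UAS reporter constructs is converted to cDNA, amplified and fluorescently labelled. Capillary electrophoresis resolves the ERa-linked reporter; DMSO serves as negative control.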

[18] = biological target: Nuclear receptor subfamily 4 group A member 2 (Homo sapiens) (UniProt P43354); test: ATG_NURR1_TRANS: Attagene TRANS-FACTORIAL HepG2 Assay for human Nuclear Receptor Related Protein 1 (NURR1) (AID 2282985); settings: HepG2 Attagene TRANS reporter, mRNA readout
In short: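 Cells: HepG2, transiently transfected. Exposure: 24 h. Detection: fluorescence of labelled RT-PCR products separated by capillary electrophoresis; upward fit versus DMSO.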

[19] = biological target: Steroid hormone receptor ERR1 (Homo sapiens) (UniProt P11474); test: ATG_ERRa_TRANS: Attagene TRANS-FACTORIAL HepG2 Assay for human Estrogen-Related Receptor alpha (ERRa) (AID 2282971); settings: HepG2 Attagene TRANS reporter, ERRa transactivation
In short: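 Transfected HepG2, 24 h dosing, ERRa-Gal4 chimera driving GAL4-UAS reporter. Readout: reporter mRNA via RT-PCR plus capillary electrophoresis (fluorescence). Positive direction vs DMSO control.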

Chain of X-box-binding protein 1 (Homo sapiens) (P17861 whole entry, looked up, the tested form may be a part): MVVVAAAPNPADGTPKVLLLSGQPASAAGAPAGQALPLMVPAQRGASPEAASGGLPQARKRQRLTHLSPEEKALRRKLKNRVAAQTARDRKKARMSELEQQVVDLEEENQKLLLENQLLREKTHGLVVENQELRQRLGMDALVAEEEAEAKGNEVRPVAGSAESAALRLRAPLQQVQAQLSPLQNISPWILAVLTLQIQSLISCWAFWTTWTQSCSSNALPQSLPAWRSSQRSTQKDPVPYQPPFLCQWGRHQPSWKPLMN
Chain of Glucocorticoid receptor (Homo sapiens) (P04150 whole entry, looked up, the tested form may be a part): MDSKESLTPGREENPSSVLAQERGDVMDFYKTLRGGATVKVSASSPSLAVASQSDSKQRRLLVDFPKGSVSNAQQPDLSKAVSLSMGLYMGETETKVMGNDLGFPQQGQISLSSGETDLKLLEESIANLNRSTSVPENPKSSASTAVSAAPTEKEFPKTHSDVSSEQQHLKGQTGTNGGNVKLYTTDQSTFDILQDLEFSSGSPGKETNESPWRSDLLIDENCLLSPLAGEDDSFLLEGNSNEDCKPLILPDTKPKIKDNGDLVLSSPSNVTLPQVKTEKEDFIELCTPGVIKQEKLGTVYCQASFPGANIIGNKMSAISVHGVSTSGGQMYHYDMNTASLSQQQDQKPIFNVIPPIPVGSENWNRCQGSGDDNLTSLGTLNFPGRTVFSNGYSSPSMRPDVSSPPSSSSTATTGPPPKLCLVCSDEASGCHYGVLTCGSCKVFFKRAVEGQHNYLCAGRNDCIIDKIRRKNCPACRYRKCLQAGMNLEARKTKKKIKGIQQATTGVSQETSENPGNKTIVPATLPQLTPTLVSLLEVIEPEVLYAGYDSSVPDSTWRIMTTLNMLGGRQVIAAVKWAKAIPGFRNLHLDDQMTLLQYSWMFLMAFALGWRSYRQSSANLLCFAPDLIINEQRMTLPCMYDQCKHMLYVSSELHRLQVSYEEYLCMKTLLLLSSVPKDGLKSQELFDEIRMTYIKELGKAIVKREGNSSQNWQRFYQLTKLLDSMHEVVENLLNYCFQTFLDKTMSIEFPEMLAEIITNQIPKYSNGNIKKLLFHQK
Chain of Nuclear respiratory factor 1 (Homo sapiens) (Q16656 whole entry, looked up): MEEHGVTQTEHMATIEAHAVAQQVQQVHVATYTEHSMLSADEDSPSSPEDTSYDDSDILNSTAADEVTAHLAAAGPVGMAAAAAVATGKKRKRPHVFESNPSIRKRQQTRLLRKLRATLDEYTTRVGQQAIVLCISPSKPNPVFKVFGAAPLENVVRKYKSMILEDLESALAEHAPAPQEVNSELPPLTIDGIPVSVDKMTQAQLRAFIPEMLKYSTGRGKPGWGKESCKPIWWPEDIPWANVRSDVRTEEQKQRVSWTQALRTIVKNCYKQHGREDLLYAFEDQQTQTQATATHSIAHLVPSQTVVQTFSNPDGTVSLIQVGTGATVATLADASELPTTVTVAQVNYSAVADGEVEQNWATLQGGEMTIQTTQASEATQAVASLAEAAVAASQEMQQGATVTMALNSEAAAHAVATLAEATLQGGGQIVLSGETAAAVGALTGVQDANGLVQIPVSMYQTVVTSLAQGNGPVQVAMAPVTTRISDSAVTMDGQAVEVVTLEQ
Chain of Hepatocyte nuclear factor 4-alpha (Homo sapiens) (P41235 whole entry, looked up): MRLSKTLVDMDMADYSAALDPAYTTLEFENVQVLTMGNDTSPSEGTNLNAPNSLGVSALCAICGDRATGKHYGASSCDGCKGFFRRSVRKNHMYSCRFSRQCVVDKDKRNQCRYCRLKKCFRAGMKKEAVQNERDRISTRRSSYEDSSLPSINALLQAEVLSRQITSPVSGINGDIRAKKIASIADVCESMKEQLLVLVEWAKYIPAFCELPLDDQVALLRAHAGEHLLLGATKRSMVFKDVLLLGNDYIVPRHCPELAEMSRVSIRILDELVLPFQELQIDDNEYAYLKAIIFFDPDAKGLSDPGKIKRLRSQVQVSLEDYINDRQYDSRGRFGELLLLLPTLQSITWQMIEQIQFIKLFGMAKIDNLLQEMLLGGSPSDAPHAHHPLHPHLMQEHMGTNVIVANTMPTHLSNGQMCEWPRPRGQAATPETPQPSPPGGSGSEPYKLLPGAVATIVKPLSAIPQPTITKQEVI
Chain of Nuclear receptor subfamily 4 group A member 2 (Homo sapiens) (P43354 whole entry, looked up): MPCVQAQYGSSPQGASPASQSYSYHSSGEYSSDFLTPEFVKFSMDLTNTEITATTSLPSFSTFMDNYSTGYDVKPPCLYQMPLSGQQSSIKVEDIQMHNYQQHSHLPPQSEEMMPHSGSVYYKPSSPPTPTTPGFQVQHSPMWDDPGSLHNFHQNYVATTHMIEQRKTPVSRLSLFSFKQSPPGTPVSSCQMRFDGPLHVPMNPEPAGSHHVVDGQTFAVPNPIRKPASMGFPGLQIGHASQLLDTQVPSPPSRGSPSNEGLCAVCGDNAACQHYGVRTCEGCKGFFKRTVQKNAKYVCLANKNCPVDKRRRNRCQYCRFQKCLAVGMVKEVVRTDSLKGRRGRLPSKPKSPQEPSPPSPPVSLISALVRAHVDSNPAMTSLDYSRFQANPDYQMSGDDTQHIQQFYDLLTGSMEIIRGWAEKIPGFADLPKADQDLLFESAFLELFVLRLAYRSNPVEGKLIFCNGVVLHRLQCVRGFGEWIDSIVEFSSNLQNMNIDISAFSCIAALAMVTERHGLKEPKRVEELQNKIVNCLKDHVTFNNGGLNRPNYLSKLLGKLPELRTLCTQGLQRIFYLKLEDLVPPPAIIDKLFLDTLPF
Chain of Oxysterols receptor LXR-beta (Homo sapiens) (P55055 whole entry, looked up, the tested form may be a part): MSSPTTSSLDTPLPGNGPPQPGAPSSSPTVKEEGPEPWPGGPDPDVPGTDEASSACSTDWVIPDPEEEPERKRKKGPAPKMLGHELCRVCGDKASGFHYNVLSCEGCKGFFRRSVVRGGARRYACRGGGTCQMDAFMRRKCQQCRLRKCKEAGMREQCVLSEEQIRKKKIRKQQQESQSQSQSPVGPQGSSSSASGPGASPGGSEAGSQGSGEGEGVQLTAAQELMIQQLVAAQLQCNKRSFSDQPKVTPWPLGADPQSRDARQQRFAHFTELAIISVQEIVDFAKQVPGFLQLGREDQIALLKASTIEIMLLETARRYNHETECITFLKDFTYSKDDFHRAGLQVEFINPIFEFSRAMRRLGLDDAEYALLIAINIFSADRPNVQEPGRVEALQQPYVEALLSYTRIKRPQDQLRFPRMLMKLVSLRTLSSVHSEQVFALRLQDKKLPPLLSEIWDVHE
Chain of Estrogen receptor (Homo sapiens) (P03372 whole entry, looked up, the tested form may be a part): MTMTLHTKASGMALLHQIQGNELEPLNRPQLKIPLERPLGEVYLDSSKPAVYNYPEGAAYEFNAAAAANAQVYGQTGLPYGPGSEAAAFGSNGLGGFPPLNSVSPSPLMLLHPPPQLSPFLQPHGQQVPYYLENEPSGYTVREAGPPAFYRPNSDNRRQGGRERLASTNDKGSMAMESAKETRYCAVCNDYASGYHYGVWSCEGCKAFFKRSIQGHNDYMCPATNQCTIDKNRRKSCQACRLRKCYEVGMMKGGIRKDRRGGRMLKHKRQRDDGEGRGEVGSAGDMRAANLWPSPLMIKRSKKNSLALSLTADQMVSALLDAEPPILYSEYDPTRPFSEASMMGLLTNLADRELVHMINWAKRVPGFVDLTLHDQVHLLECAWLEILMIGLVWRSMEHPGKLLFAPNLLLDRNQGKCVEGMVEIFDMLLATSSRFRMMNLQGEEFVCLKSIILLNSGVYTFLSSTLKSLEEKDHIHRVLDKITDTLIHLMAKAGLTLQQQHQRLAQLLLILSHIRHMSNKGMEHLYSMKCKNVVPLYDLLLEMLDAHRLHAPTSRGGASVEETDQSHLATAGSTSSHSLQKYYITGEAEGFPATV
Chain of Nuclear receptor subfamily 1 group I member 3 (Homo sapiens) (Q14994 whole entry, looked up, the tested form may be a part): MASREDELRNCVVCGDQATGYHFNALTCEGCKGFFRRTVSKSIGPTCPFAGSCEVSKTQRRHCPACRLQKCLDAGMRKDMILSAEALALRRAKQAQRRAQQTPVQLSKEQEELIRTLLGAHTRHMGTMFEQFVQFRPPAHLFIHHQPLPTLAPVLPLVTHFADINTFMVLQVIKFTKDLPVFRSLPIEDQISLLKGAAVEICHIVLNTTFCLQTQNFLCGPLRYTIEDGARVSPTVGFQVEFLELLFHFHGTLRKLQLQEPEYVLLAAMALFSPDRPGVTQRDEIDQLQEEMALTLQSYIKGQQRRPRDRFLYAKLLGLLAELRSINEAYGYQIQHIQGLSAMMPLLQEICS
Chain of Transcriptional activator Myb (Homo sapiens) (P10242 whole entry, looked up): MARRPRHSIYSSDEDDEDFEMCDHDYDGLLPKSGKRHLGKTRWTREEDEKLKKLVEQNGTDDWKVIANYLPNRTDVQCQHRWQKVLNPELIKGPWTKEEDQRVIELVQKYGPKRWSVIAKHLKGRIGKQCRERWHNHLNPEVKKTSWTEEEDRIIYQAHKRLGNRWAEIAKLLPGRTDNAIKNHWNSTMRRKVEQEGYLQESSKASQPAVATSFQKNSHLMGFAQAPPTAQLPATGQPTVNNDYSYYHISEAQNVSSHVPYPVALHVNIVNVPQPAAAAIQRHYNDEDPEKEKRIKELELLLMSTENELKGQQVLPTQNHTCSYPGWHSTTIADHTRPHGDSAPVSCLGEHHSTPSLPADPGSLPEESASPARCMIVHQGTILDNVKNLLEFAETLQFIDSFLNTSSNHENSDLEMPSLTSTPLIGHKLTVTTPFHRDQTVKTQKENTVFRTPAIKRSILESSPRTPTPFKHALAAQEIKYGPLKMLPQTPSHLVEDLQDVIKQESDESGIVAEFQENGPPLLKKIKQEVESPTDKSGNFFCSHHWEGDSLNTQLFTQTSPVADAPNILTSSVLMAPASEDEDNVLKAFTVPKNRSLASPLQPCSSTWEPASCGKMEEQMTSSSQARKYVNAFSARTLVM

Row | Compound | outcome [1] | outcome [2] | outcome [3] | outcome [4] | outcome [5] | outcome [6] | outcome [7] | outcome [8] | outcome [9] | outcome [10] | outcome [11] | outcome [12] | outcome [13] | outcome [14] | outcome [15] | outcome [16] | outcome [17] | outcome [18] | AC50 [3] | outcome [19]
1 | NC(=O)NC1NC(=O)NC1=O (stereo unspecified) | inactive | inactive | inactive | inactive | inactive | inactive | inactive | inactive | inactive | inactive | inactive | – | – | – | – | – | – | – | – | –
2 | CC(C)(CO)[N+](=O)[O-] | inactive | inactive | inactive | inactive | inactive | inactive | inactive | inactive | – | inactive | inactive | inactive | inactive | inactive | inactive | – | – | – | – | –
3 | CNC(=O)Oc1ccc2c(c1)[C@]1(C)CCN(C)[C@@H]1N2C | inactive | inactive | inactive | inactive | inactive | – | – | – | – | inactive | inactive | inactive | inactive | – | inactive | inactive | – | – | – | –
4 | CC(C)OP(=O)(CP(=O)(OC(C)C)OC(C)C)OC(C)C | inactive | inactive | inactive | – | inactive | inactive | – | inactive | inactive | inactive | inactive | – | – | – | inactive | – | inactive | inactive | – | –
5 | CC1COc2ccccc2N1C(=O)C(Cl)Cl (stereo unspecified) | inactive | inactive | – | – | inactive | – | inactive | – | – | inactive | inactive | inactive | inactive | – | inactive | – | inactive | – | 17.7 µM (active) | –
6 | C[C@H]1C[C@H]2[C@@H]3CCC4=CC(=O)C=C[C@]4(C)[C@@]3(F)[C@@H](O)C[C@]2(C)[C@@]1(O)C(=O)COP(=O)(O)O | inactive | inactive | inactive | – | inactive | – | inactive | inactive | – | inactive | inactive | inactive | – | inactive | inactive | – | inactive | – | – | –
7 | O=S(=O)(O)c1ccc(O)c2ncccc12 | inactive | inactive | inactive | – | inactive | – | – | – | inactive | inactive | inactive | – | inactive | inactive | inactive | – | inactive | inactive | – | –
8 | CCCCCCOC(=O)CC | inactive | inactive | inactive | – | inactive | – | inactive | inactive | – | inactive | inactive | inactive | – | – | inactive | – | inactive | – | – | inactive
9 | O=S(=O)(O)c1cccc2c(S(=O)(=O)O)cccc12 | inactive | inactive | inactive | inactive | – | inactive | – | – | inactive | – | inactive | inactive | inactive | – | inactive | – | – | – | – | –
10 | O=C(OCc1ccccc1)C(=O)OCc1ccccc1 | inactive | inactive | inactive | – | inactive | inactive | – | inactive | inactive | inactive | inactive | – | – | inactive | inactive | – | inactive | – | – | –
11 | C=C(C)C(=O)OCc1ccccc1 | inactive | inactive | inactive | – | inactive | – | – | – | – | inactive | inactive | inactive | – | inactive | inactive | – | inactive | – | – | inactive
12 | O=Cc1ccc(F)cc1 | inactive | inactive | inactive | – | inactive | inactive | – | inactive | inactive | inactive | inactive | – | inactive | – | inactive | – | inactive | inactive | – | –
